# Screening data: PubChem, Broad Institute
# Shown are actives, neighbours in structure and some others; about 6.7% of the full set was active somewhere.
# T cruzi growth-1: T. cruzi intracellular proliferation inhibitors, primary screen, cell-based, beta-gal Tulahuen parasites, NIH3T3 host, luminescence. T. cruzi beta-gal in NIH3T3, GalScreen luminescence, 90 h. inhibition, % at 8.34 µM. 77,000 compounds, 5.9% hits;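 active = mean inhibition above about 93%, with at least 55% of replicates each passing it, limit read from the data, passing the limit was not always enough; inconclusive = only one of those two conditions holds; inactive = neither condition holds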
# Pf Dd2 growth: P. falciparum Dd2 growth inhibitors, primary screen, SYBR Green fluorescence, single dose replicates | activity change, % at 10 µM | 72 h; hits give low values | 94,000 compounds, 2.3% hits; in the data active = activity change below about -80%; inconclusive = no clear call, values can overlap the other calls
# C diff HTS: C. difficile growth inhibitors, primary screen, HTS; growth activity, negative = inhibition, % at 16 µg/mL (by protocol); 86,000 compounds, 0.25% hits; Clostridium difficile clinical isolate growth, OD600, 24 h; hits give low values;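 active = mean growth activity at or below -80% and every replicate also at or below -80%; inconclusive = mean at or below -80% but some replicate above -80%; inactive = mean growth activity above -80%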;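 also: 0% = DMSO wells and -100% = levofloxacin 16 µg/mL wells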
# T cruzi growth-2: T. cruzi intracellular proliferation inhibitors, confirmation, cell-based, NIH3T3 host, beta-gal parasite, luminescence, cherry-pick | shares compounds with T cruzi growth-1 | T. cruzi beta-gal in NIH3T3, GalScreen luminescence, 90 h | inhibition, % at 8.35 µM | 5,600 compounds, 72% hits | AID 651739, 2012;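 active = mean replicate inhibition above about 95% and at least 55% of replicates individually reaching it, limit read from the data; inconclusive = only one of the two criteria is met; inactive = neither criterion is met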
# T cruzi growth-3: inhibitors of intracellular T. cruzi replication, confirmation, NIH3T3 host cells, beta-gal parasites, cherry-pick, set 2. shares compounds with T cruzi growth-1. T. cruzi beta-gal in NIH3T3, GalScreen luminescence, 90 h. inhibition, % at 2.09 µM. 5,600 compounds, 21% hits. AID 651740, 2012;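 active = mean inhibition above about 95%, with at least 55% of replicates also reaching it, limit read from the data; inconclusive = meets just one of the two conditions; inactive = meets neither condition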;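 also: plate controls were neutral control median for no effect and positive control median for full effect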
# 3T3 cytotox: cytotoxicity in mouse NIH/3T3 fibroblasts, confirmation, cytotoxicity control for T. cruzi proliferation inhibitor project, cell-based, cherry-pick, single point. shares compounds with T cruzi growth-1. NIH/3T3 viability, CellTiter-Glo ATP luminescence, 90 h. cytotoxicity (signal decrease), % at 8.35 µM. 5,600 compounds, 14% hits. AID 651742, 2012;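 active = mean signal decrease across replicates above about 35% based on untreated-well scatter, with enough replicates individually passing, limit read from the data; inconclusive = no rule stated though some were filed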;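 also: 0% = median of neutral control wells and 100% = median of positive control wells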
# NIH3T3 tox 2: NIH/3T3 fibroblast cytotoxicity, confirmation, cytotoxicity control, cell-based, cherry-pick, single point, set 2; inhibition, % at 24.9 µM; shares compounds with T cruzi growth-1; 5,600 compounds, 56% hits; AID 651744, 2012; NIH/3T3 viability, CellTiter-Glo ATP luminescence, 90 h;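 active = mean loss of cell viability signal at or above a set limit, and enough replicates individually reaching it; inconclusive = meets only the mean limit or only the replicate share; inactive = meets neither condition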;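 also: 0% = median of neutral control wells and 100% = median of positive control wells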
# * = called active by the depositor; u = inconclusive; x = no result given; + = active, no number.
SMILES,T cruzi growth-1,Pf Dd2 growth,C diff HTS,T cruzi growth-2,T cruzi growth-3,3T3 cytotox,NIH3T3 tox 2
O=C(Cc1ccncc1)N1CCCCN2[C@@H](CO)[C@@H](c3ccc(-c4ccncc4)cc3)[C@@H]2C1,85.3,4.9,4.0,x,x,x,x
CCC(=O)N1[C@@H]2Cn3c(ccc(C4=CCCC4)c3=O)[C@H]1[C@@H](C(=O)OC)[C@@H]2CO,20.0,-4.9,-2.4,x,x,x,x
O=C(Cc1ccccc1)N1CCCCN2[C@H](CO)[C@H](c3ccc(-c4ccccc4)cc3)[C@@H]2C1,4.8,23.5,-8.3,x,x,x,x
CC=Cc1ccc2n(c1=O)C[C@@H]1[C@@H](CO)[C@H](C(=O)OC)[C@H]2N1CC1CCCC1 (mixture of isomers),x,-5.6,1.9,x,x,x,x
COc1ccc(-c2ccc([C@H]3[C@H](CO)N4CCCCN(C(=O)Cc5ccccc5)C[C@@H]34)cc2)cc1,108.0*,-10.0,3.3,106.8*,80.8,10.8,105.6*
O=C(Cc1cccnc1)N1CCCCN2[C@H](CO)[C@H](c3ccc(/C=C/c4ccccc4)cc3)[C@H]2C1,-215.0,-44.2,6.3,x,x,x,x
O=C(Cc1ccccc1)N1CCCCN2[C@@H](CO)[C@@H](c3ccc(-c4ccccc4)cc3)[C@@H]2C1,u,-19.3,41.7,104.0*,55.8,16.1,104.6*
N#Cc1ccc(-c2ccc([C@H]3[C@@H](CO)N4CCCCN(C(=O)Cc5ccccc5)C[C@@H]34)cc2)cc1,80.9,28.5,-6.3,x,x,x,x
COC(=O)[C@H]1[C@H](CO)[C@H]2Cn3c(ccc(C4=CCCCC4)c3=O)[C@@H]1N2CC1CCCC1,94.4,-5.7,9.5,x,x,x,x
O=C(Cc1ccccn1)N1CCCCN2[C@H](CO)[C@@H](c3ccc(C#Cc4ccccc4)cc3)[C@H]2C1,105.6*,-34.0,12.9,96.9*,40.6,40.8*,105.5*
C/C=C/c1ccc(C2[C@@H]3CN(C(=O)c4cnccn4)C[C@H]2N3)cc1 (some centres not stated),x,14.0,-1.3,x,x,x,x
N#Cc1cccc(-c2ccc([C@H]3[C@@H](CO)N4CCCCN(C(=O)Cc5ccccc5)C[C@H]34)cc2)c1,108.6*,5.7,1.7,111.0*,80.7,18.9,55.7*
O=C(Cc1ccccc1)N1C[C@@H]2[C@H](c3ccccc31)[C@H](CO)N2Cc1ccccc1,96.5*,-15.8,-5.8,101.0*,99.9*,-13.2,26.2
O=C(Cc1ccccn1)N1CCCCN2[C@H](CO)[C@@H](c3ccc(C#Cc4ccccc4)cc3)[C@@H]2C1,30.3,-70.0,-8.1,x,x,x,x
COC(=O)[C@@H]1[C@@H](CO)[C@@H]2Cn3c(ccc(-c4cccnc4)c3=O)[C@H]1N2CCc1ccccc1,37.4,0.1,-2.1,x,x,x,x
CCN1[C@@H]2c3ccc(-c4cccc(C(=O)N(C)C)c4)c(=O)n3C[C@H]1[C@H](CO)[C@H]2C(=O)OC,-3.9,10.2,-3.7,x,x,x,x
O=C(O)[C@H]1[C@H](CO)[C@H]2Cn3c(ccc(C4=CCCC4)c3=O)[C@@H]1N2C(=O)Cc1ccccn1,65.4,6.4,-4.5,x,x,x,x
COc1ccc(-c2ccc([C@H]3[C@H]4CN(C(=O)Cc5ccncc5)CCCCN4[C@H]3CO)cc2)cc1,69.7,-3.6,4.2,x,x,x,x
CN(C)C(=O)[C@H]1[C@H](CO)[C@H]2Cn3c(cccc3=O)[C@@H]1N2CC1CC1,81.7,7.4,-3.5,x,x,x,x
N#Cc1ccc(-c2ccc([C@H]3[C@H]4CN(C(=O)Cc5ccccc5)CCCCN4[C@H]3CO)cc2)cc1,46.3,26.3,0.7,x,x,x,x
O=C(Cc1ccccc1)N1CCCCN2[C@H](CO)[C@@H](c3ccc(-c4ccccc4)cc3)[C@H]2C1,99.9*,0.4,57.7,u,35.9,11.3,105.2*
CN(C)CC#Cc1ccc([C@@H]2[C@H](CO)N3CCCCN(C(=O)Cc4ccccn4)C[C@@H]23)cc1,113.8*,3.7,27.4,14.6,24.0,-0.6,5.7
CN(C)CC#Cc1ccc([C@H]2[C@@H](CO)N3CCCCN(C(=O)Cc4ccccn4)C[C@H]23)cc1,61.3,7.3,6.6,x,x,x,x
COC(=O)[C@@H]1[C@@H](CO)[C@@H]2Cn3c(ccc(-c4ccccc4F)c3=O)[C@H]1N2CC1CCCC1,+,x,-1.7,67.5,2.0,22.3,42.1*
O=C(Cc1cccnc1)N1CCCCN2[C@H](C1)[C@@H](c1ccc(C#CC3CCCC3)cc1)[C@@H]2CO,102.2*,-28.3,-5.9,106.5*,31.7,24.7,103.9*
SMILES,T cruzi growth-1,Pf Dd2 growth,C diff HTS,T cruzi growth-2,T cruzi growth-3,3T3 cytotox,NIH3T3 tox 2
C[C@H]1CN([C@@H](C)CO)C(=O)c2c(c3ccccc3n2C)-c2ccccc2CO[C@H]1CN(C)C(=O)Oc1ccccc1,x,-55.6,-1.0,x,x,x,x
Cc1cccc(S(=O)(=O)N2[C@@H]3c4ccc(-c5cccc(F)c5)c(=O)n4C[C@H]2[C@H](CO)[C@H]3C(=O)O)c1,6.2,-3.5,0.2,x,x,x,x
N#Cc1cccc(-c2ccc([C@@H]3[C@H](CO)N4CCCCN(C(=O)Cc5ccccc5)C[C@@H]34)cc2)c1,99.5*,-23.7,-5.3,104.0*,40.1,-0.7,57.4*
CN(C)CC#Cc1ccc([C@@H]2[C@@H](CO)N3CCCCN(C(=O)Cc4ccccn4)C[C@H]23)cc1,114.0*,-16.5,17.0,47.6,15.1,15.8,1.1
O=C(Cc1ccccn1)N1CCCCN2[C@H](CO)[C@H](c3ccc(C#Cc4ccccc4)cc3)[C@H]2C1,105.0*,-40.7,-11.6,102.0*,61.9,52.4*,107.2*
CCCC#Cc1ccc([C@@H]2[C@H]3CN(C(=O)Cc4ccccn4)CCCCN3[C@H]2CO)cc1,49.5,-33.0,-7.4,x,x,x,x
COC(=O)[C@H]1[C@H](CO)[C@H]2Cn3c(ccc(C4=CCCC4)c3=O)[C@@H]1N2CC1CCCC1,x,9.2,9.1,x,x,x,x
COC(=O)[C@H]1[C@H](CO)[C@H]2Cn3c(ccc(-c4ccccc4)c3=O)[C@@H]1N2CC1CCCC1,x,-7.9,-13.0,x,x,x,x
COC(=O)[C@H]1[C@H](CO)[C@H]2Cn3c(ccc(-c4cccc(F)c4)c3=O)[C@@H]1N2Cc1cccnc1,-5.8,6.7,-1.1,x,x,x,x
CC=Cc1ccc2n(c1=O)C[C@@H]1[C@@H](CO)[C@H](C(=O)OC)[C@H]2N1S(=O)(=O)c1cccc(C)c1 (mixture of isomers),21.5,x,-4.4,x,x,x,x
